Screens as filed in PubChem.
An excerpt weighted towards active compounds, which were near 3.8% of everything screened.
esBAF inh: inhibitors of esBAF chromatin remodeling in mouse ES cells; 350,000 tested, 2% active; AID 602393; reporter increase, % at 12.5 µM; Bmi1-luciferase knock-in reporter, 24 h; 100% = twice the neutral-well signal; in the data active means activation above about 40%; inconclusive means no clear call, values can overlap the other calls;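 further: 0% = median of the plate's neutral control wells and 100% = double that signal; a rise in the Bmi1 reporter signal indicates esBAF inhibition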
HSF-1 act: increases HSF-1 driven luciferase reporter signal; NIH3T3-HGL HSF-1 luciferase reporter, MG132, 8 h; 100% = twice DMSO control signal; activation, % at 9 µM; 300,000 tested, 1.7% active; AID 504408;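 active means mean replicate activation of at least 50% with a set share of replicates each reaching 50%; inconclusive means only one of those two conditions met; inactive means mean below 50% and too few replicates reaching it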;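 further: 0% = median of the neutral control wells and 100% = twice that signal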
MITF TRPM1 HTS: MITF TRPM1 promoter activation in melanoma cells. SK-MEL-5 TRPM1-promoter luciferase, 24 h; % of positive control, neutral wells = 0. activation, % at 12.5 µM. 300,000 tested, 0.75% active. AID 588334;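 active means mean activation of at least 80% with every replicate also reaching 80%; inconclusive means mean reaches 80% but some replicate falls short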;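 further: 0% = neutral control wells and 100% = parthenolide positive control wells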
Wnt act: activators of Wnt/beta-catenin signaling; 300,000 tested, 1.2% active; Wnt/beta-catenin reporter cell assay, activator, plate reader; activation, % at 9.35 µM; in the data active means activation above about 30%, passing the limit was not always enough; inconclusive means no clear call, values can overlap the other calls;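 further: 0% = neutral control wells and 100% = positive control wells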
HSF1 inh: HSF1 inhibition | NIH3T3-HGL HSE-luciferase, MG132-induced, luminescence 8 h; hits give low values | activity change, negative = inhibition, % at 7.5 µM (by protocol) | 300,000 tested, 0.77% active;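 active means more than half of replicate wells show activity change below -50%, luminescence cut by over half; inconclusive means some wells, but at most half, below -50%; inactive means no replicate well below -50%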;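 further: luciferase reports HSF-1 transcriptional activity via heat shock element; 0% = median of DMSO wells and -100% = zero luminescence signal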
Numbers without * were called inactive; ? = inconclusive; . = not tested or not shown.

SMILES	esBAF inh	HSF-1 act	MITF TRPM1 HTS	Wnt act	HSF1 inh
O=c1[nH]c(-c2ccccc2)nnc1-c1ccccc1	25	12	32	32*	0
OC(c1ccc(F)c(F)c1)c1nc(-c2ccccc2)cs1 (configuration not stated)	-2	.	.	4	.
O=C(CCCOc1ccc(Cl)cc1)N1CCCCCC1	62*	13	43	.	9
Cc1ccc2[nH]c(C)c(CCNC(=O)c3cc4cc([N+](=O)[O-])ccc4oc3=O)c2c1	.	-17	6	.	5
O=c1cc(-c2ccccc2Cl)oc2c(Br)ccc(O)c12	83*	16	50	13	14
C/C(CC(=O)Nc1ccccc1)=N\NC(=O)COc1ccc(C)cc1Br	.	15	-4	0	8
COc1ccc(-c2csc(-c3cccnc3)n2)cc1C	51*	-1	76	10	-8
Cc1ccc(-c2csc(N/N=C/c3ccco3)n2)c(C)c1	69*	6	44	.	-7
Clc1cc(Cl)c2nc(N3CCCCC3)sc2c1	53*	38	70	60*	13
Cn1c(CNc2ccccc2O)nc2ccccc21	48*	80*	-6	-9	40
C#CCN1C(=O)S/C(=C\c2ccc(-c3ccc(Cl)c(C(=O)O)c3)o2)C1=O	38	38	27	31*	25
Cc1ccc(C=Nc2ccccc2C(N)=O)o1	.	60*	7	0	26
O=C(N/N=C\C=C\c1ccco1)c1cc(-c2ccc3ccccc3c2)n[nH]1	.	57*	57	57*	29
C[C@H](CO)N1C[C@H](C)[C@H](CN(C)Cc2ccc(F)cc2)Oc2ncc(-c3cccc(C#N)c3)cc2C1=O	4	.	.	.	.
Cc1cccc(C)c1NC(=O)c1cccnc1	-4	-76	0	-1	-67*
O=C1CC(c2nc3ccccc3[nH]2)CN1c1ccccc1 (configuration not stated)	-6	26	.	0	-5
Cc1ccc(-c2nc(N)s[n+]2-c2ccccc2)cc1	.	-14	10	53*	-7
CC(C)c1ccc(NC(=O)Nc2cc3sccc3n2C)cc1	0	-82	.	-4	-77*
C/C(=N\Nc1cccc2cccnc12)c1ccccn1	.	49	46	15	15
COC(=O)c1ccc(-n2c(C)cc(C(=O)CSc3ccc(NC(C)=O)cc3)c2C)cc1	.	-1	0	-2	0
CC(=O)Nc1ccc(NC(=O)COC(=O)[C@@H](NC(=O)c2ccc(F)cc2)C(C)C)cc1	.	62*	1	5	17
Cc1ccc(C(=O)CSc2nnnn2C(C)C)c(C)c1	.	54*	-2	.	28
O=C(COC(=O)c1ccccc1Cl)NCc1cccs1	2	.	.	-1	.
COc1cccc(C(=O)O/N=C(\N)c2ccccn2)c1	-59	-89	-85	-4	-87*
Cc1noc(C)c1NC(=O)N(C)C[C@@H]1OCCCC[C@@H](C)Oc2ccc(NS(C)(=O)=O)cc2C(=O)N([C@H](C)CO)C[C@@H]1C	7	.	.	.	.
SMILES	esBAF inh	HSF-1 act	MITF TRPM1 HTS	Wnt act	HSF1 inh
Cc1c(-n2cc(C(=O)c3ccccc3O)cc(C#N)c2=O)c(=O)n(-c2ccccc2)n1C	-2	109*	.	-6	72
Cc1cc(C(=O)COC(=O)c2ccc(O)cc2)c(C)n1CC(F)(F)F	95*	.	.	51*	.
Cc1ccc(C(=O)CN2C(=O)c3ccccc3S2(=O)=O)cc1	.	-76	.	2	-75*
Cc1cc(C)cc(Oc2coc3cc(OC(=O)c4cccnc4)ccc3c2=O)c1	.	-5	-2	-1	2
CC(C)(C)C1CCc2c(sc3c2C(=O)NC(c2ccco2)N3)C1 (configuration not stated)	23	-43	95*	1	-30
CCOC(=O)c1sc(NC(=O)Nc2ccc(Cl)cc2)nc1C	61*	45	.	39*	31
c1ccc(C2Nc3ccccc3-c3nc4ccccc4n32)cc1 (configuration not stated)	45*	29	.	37*	19
CNC(=O)COc1ncnc2sccc12	-8	.	10	3	.
O=C(Nc1cccnc1)Nc1ccc2c(c1)OCO2	42*	1	.	.	-2
CN(CC(=O)N1CCCCCC1)S(=O)(=O)c1ccccc1	57*	19	.	20	3
O=C(NN=C1C2CC3CC1CC(Cl)(C3)C2)c1cccs1	34	21	-1	1	10
Oc1ccc(CN2CCCc3ccccc32)c2cccnc12	.	-70	-28	.	-69*
CCn1nnc(NC(=O)C(c2ccccc2)c2ccccc2)n1	-8	-4	-8	0	-6
C[C@H](CO)N1C[C@H](C)[C@@H](CN(C)C(=O)CC2CC2)Oc2cc(C3=CCCC3)ccc2S1(=O)=O	2	.	.	.	.
Cc1nc(C)c(-c2csc(Nc3ncccc3C)n2)s1	55*	61*	36	15	34
CCCC#Cc1cnc2c(c1)C(=O)N([C@H](C)CO)C[C@@H](C)[C@H](CN(C)C)O2	-3	.	.	.	.
O=C(CC1CC2CCC1C2)Nc1nc(-c2ccccn2)cs1 (configuration not stated)	.	13	7	6	9
CNC[C@@H]1Oc2cc(C#CC3CCCCC3)ccc2S(=O)(=O)N([C@H](C)CO)C[C@H]1C	-86	.	.	.	.
C[C@@H]1CN([C@@H](C)CO)C(=O)Cc2cc(NC(=O)c3ccncc3)ccc2O[C@@H]1CN(C)C	0	.	.	.	.
O=C(c1cc2ccccc2oc1=O)N(Cc1ccccc1)C1CCS(=O)(=O)C1 (configuration not stated)	?	0	.	26	5
C[C@@H]1CN([C@@H](C)CO)C(=O)c2cc(NC(=O)CCN3CCOCC3)ccc2O[C@@H]1CN(C)Cc1ccc(Cl)c(Cl)c1	-2	.	.	.	.
COc1nc(Nc2cccc(C(F)(F)F)c2)nc(OC)n1	30	59*	.	8	22
C[C@H](CO)N1C[C@H](C)[C@@H](CN(C)C(=O)NC2CCCCC2)OCCCC[C@H](C)Oc2ccc(NC(=O)Nc3ccc4c(c3)OCO4)cc2C1=O	10	.	.	.	.
COc1ccccc1CNC(=O)C[C@H]1C[C@@H]2c3cc(NC(=O)c4ccc5c(c4)OCO5)ccc3O[C@@H]2[C@@H](CO)O1	-6	.	.	.	.
CC1CC(C)CN(C(=O)c2ccc3c(c2)N(Cc2ccccc2)CCS3)C1 (configuration not stated)	12	64*	.	.	35
SMILES	esBAF inh	HSF-1 act	MITF TRPM1 HTS	Wnt act	HSF1 inh
Cc1noc(C)c1S(=O)(=O)Nc1ccc2c(c1)C(=O)N([C@H](C)CO)C[C@H](C)[C@@H](CN(C)C(=O)CCCN(C)C)OCCCC[C@H](C)O2	-5	.	.	.	.
CC(=O)Nc1ccc2c(c1)C(=O)N(C)[C@@H]1CC[C@@H](CC(=O)NCc3ccc(F)cc3)O[C@@H]1CO2	-7	.	.	.	.
Cn1c(C(=O)NCC2CCCO2)cc2c(=O)[nH]c3ccccc3c21 (configuration not stated)	8	-3	.	0	-3
Cn1cccc1C(=O)OCC(=O)c1cc2ccccc2o1	14	11	34	34*	12
COc1ccc(Nc2cc3n(c(=O)n2)CCc2cc(OC)c(OC)cc2-3)cc1	11	-6	41	0	-16
Cc1ccc(CN2C(=O)C(C)Oc3ccccc32)cc1 (configuration not stated)	.	-7	-3	-1	-6
O=C1N=C(N2CCCCC2)S/C1=C\c1ccc(Cl)cc1	29	45	.	2	21
Cc1ccc(C2CCN(C(=S)NC(C)(C)C)C2)cc1 (configuration not stated)	28	-75	32	15	-66*
